# From PubChem BioAssay AID731 (The Scripps Research Institute Molecular Screening Center, 2007)
# Hit rate of the full screen: of about 200,000 compounds, about 520 (0.26%) were called active. Shown is part of a subset that was picked to be rich in actives. Unmarked numbers belong to inactive results. No stated cut-off is given here; in the data, active means activation above about 23%; inactive means the rest.
# Target: Peroxisome proliferator-activated receptor gamma (Homo sapiens) (UniProt P37231)
# Assay: enhancers of SRC-3 binding to PPARgamma – biochemical, primary screen (AID 731);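 further: 0% = DMSO and 100% = reference agonist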
# Settings: biochemical PPARgamma/SRC-3 coactivator recruitment assay; at 8 µM; hits give high values
# Sequence of Peroxisome proliferator-activated receptor gamma (Homo sapiens) (P37231 whole entry, looked up): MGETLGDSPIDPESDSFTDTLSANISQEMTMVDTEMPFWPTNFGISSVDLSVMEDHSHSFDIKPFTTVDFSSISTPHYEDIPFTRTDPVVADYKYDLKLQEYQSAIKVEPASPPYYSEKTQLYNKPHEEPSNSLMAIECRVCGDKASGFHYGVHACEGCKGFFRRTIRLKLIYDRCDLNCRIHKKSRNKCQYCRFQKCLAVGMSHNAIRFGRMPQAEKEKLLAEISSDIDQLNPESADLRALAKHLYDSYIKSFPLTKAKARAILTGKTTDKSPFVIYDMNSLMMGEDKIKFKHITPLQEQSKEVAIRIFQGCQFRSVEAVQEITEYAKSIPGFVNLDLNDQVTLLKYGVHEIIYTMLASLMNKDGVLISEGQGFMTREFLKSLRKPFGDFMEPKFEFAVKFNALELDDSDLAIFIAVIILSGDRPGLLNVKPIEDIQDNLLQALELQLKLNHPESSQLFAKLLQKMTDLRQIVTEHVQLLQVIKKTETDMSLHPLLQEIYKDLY
row,SMILES,activation
1,CC[N+](CC)(CC)CCCCCCCCCC[N+](CC)(CC)CC,-1.93%
2,CSC1=NP(=S)(SC)N(C)c2nc3n(c21)CCC3 (stereo not given),102% (active)
3,CCCCCCN=C(CC)c1c(O)n(CCCC)c(=O)[nH]c1=O,-4.72%
4,CCN(CC)c1ccc([N+](=O)[O-])c2cccnc12,4.74%
5,CCNc1nc2[nH]c(=O)c3c(c2s1)OC(N)=C(C#N)C3c1cccs1 (stereo not given),-2.75%
